According to PubChem BioAssay (Tox21):
“And” between values parts separate entries of the source, which are not always exact repeats. Equal entries are not always repeated. Inconclusive results are not listed. Entries that show only a call come without a potency. Unmarked numbers belong to inactive results. The source made the active and inactive calls. The call rests on the fitted dose curve; in most records, active means well fitted curve in the direction sought with a large enough effect in the repeat runs; inconclusive means weak or mixed curves; inactive means no such curve, though single readings can be large; an effect the other way counts as inactive or inconclusive.

Key:
[1] = A CellTox Green Cytotoxicity Assay to monitor cytotoxicity in HEK293 cells - 40 hour (AID 1224871); further: nearly all actives have a fitted effect of over 45% in size; further: potency means the concentration at half of the fitted maximal effect
Procedure, shortened: (§1)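 Fluorescence intensity, read at 0, 8, 16, 24, 32 and 40 h of compound treatment, reflected dye binding to DNA of dead HEK293 cells; compounds (23 nL, DMSO) were added 5 h after plating cells with reagent.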

[2] = qHTS RealTime-Glo MT Cell Viability Assay in HEK293 cells - 16 hour (AID 1224872); further: nearly all actives have a fitted effect of over 50% in size; further: potency means the concentration at half of the fitted maximal effect
Procedure, shortened: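 Cells + reagent dispensed (600 cells/well, HEK293) → 5 h at 37 C/5% CO2 → 23 nL compound in DMSO pinned → 40 h at 37 C → luminescence read at 0, 8, 16, 24, 32, 40 h.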

[3] = qHTS RealTime-Glo MT Cell Viability Assay in HepG2 cells - 8 hour (AID 1224873); further: nearly all actives have a fitted effect of over 55% in size; further: potency means the concentration at half of the fitted maximal effect
Procedure, shortened: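 Real-time viability: cells seeded at 600 per well together with NanoLuc and cell-permeant prosubstrate, compounds added after 5 h incubation. Luminescence tracked at 0, 8, 16, 24, 32 and 40 h of exposure.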

[4] = qHTS RealTime-Glo MT Cell Viability Assay in HEK293 cells - 40 hour (AID 1224874); settings: RealTime-Glo luminescence; max response: stronger effect = lower value; further: nearly all actives have a fitted effect of over 50% in size; further: potency means the concentration at half of the fitted maximal effect
Procedure, shortened: (§2)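 Viable HEK293 cells reduce a cell-permeant prosubstrate; the product diffuses out and is consumed by NanoLuc in the medium to give light. Compounds went in after a 5 h incubation and plates were read over the treatment course.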

[5] = A CellTox Green Cytotoxicity Assay to monitor cytotoxicity in HEK293 cells - 24 hour (AID 1224875); further: nearly all actives have a fitted effect of over 45% in size; further: potency means the concentration at half of the fitted maximal effect
Procedure, shortened: as §1

[6] = A CellTox Green Cytotoxicity Assay to monitor cytotoxicity in HepG2 cells - 16 hour (AID 1224876); further: nearly all actives have a fitted effect of over 45% in size; further: potency means the concentration at half of the fitted maximal effect
Procedure, shortened: (§3)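 Using 1536-well format, dye-containing HepG2 suspension was seeded, allowed 5 h at 37 C/5% CO2, dosed by pintool with compounds, positive and negative controls, and imaged for fluorescence across 40 h.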

[7] = qHTS RealTime-Glo MT Cell Viability Assay in HepG2 cells - 32 hour (AID 1224877); further: nearly all actives have a fitted effect of over 55% in size; further: potency means the concentration at half of the fitted maximal effect
Procedure, shortened: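 Real-time, nonlytic viability: 600 HepG2 cells/well mixed with NanoLuc enzyme plus prosubstrate; 5 h settle, compound (DMSO) added by pintool; luminescence monitored over 40 h at 37 C.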

[8] = A CellTox Green Cytotoxicity Assay to monitor cytotoxicity in HepG2 cells - 24 hour (AID 1224878); further: nearly all actives have a fitted effect of over 45% in size; further: potency means the concentration at half of the fitted maximal effect
Procedure, shortened: as §3

[9] = A CellTox Green Cytotoxicity Assay to monitor cytotoxicity in HepG2 cells - 40 hour (AID 1224879); further: nearly all actives have a fitted effect of over 40% in size; further: potency means the concentration at half of the fitted maximal effect
Procedure, shortened: as §3

[10] = qHTS RealTime-Glo MT Cell Viability Assay in HEK293 cells - 0 hour (AID 1224880)
Procedure, shortened: as §2

Compound: O=C([O-])c1ccccn1.O=C([O-])c1ccccn1.O=C([O-])c1ccccn1.[Cr+3]
- Potency [1]: inactive
- Potency [2]: inactive
- Potency [3]: inactive
- max response [4]: 2.2%
- Potency [5]: inactive
- Potency [6]: inactive
- Potency [7]: inactive
- Potency [8]: inactive
- Potency [9]: inactive
- outcome [10]: inactive

Compound: Cc1nc(N(C)C)nc(OC(=O)N(C)C)c1C
- Potency [1]: inactive
- Potency [2]: inactive
- Potency [3]: inactive
- max response [4]: 2.7%
- Potency [5]: inactive
- Potency [6]: inactive
- Potency [7]: inactive
- Potency [8]: inactive
- Potency [9]: inactive
- outcome [10]: inactive

Compound: FC(F)OC(F)(F)C(F)Cl (stereo not drawn)
- Potency [1]: inactive
- Potency [2]: inactive
- Potency [3]: inactive
- max response [4]: 8.01%
- Potency [5]: inactive
- Potency [6]: inactive
- Potency [7]: inactive
- Potency [8]: inactive
- Potency [9]: inactive
- outcome [10]: inactive

Compound: O=C(O)C(O)C(O)C(=O)O (stereo not drawn)
- Potency [1]: inactive
- Potency [2]: inactive
- Potency [3]: inactive
- max response [4]: -0.119%
- Potency [5]: inactive
- Potency [6]: inactive
- Potency [7]: inactive
- Potency [8]: inactive
- Potency [9]: inactive
- outcome [10]: inactive

Compound: O=P(OCC(Br)CBr)(OCC(Br)CBr)OCC(Br)CBr (stereo not drawn)
- Potency [1]: inactive
- Potency [2]: 22.2 µM (active)
- Potency [3]: inactive
- Potency [4]: 27.9 µM (active)
- Potency [5]: inactive
- Potency [6]: inactive
- Potency [7]: inactive
- Potency [8]: inactive
- Potency [9]: inactive
- outcome [10]: inactive

Compound: O=C(NCNC(=O)NC1C(=O)NC(=O)N1CO)NC1C(=O)NC(=O)N1CO (stereo not drawn)
- Potency [1]: inactive
- Potency [2]: inactive
- Potency [3]: inactive
- max response [4]: 4.4%
- Potency [5]: inactive
- Potency [6]: inactive
- Potency [7]: inactive
- Potency [8]: inactive
- Potency [9]: inactive
- outcome [10]: inactive

Compound: CCOP(=S)(S)OCC
- Potency [1]: inactive
- Potency [2]: inactive
- Potency [3]: inactive
- max response [4]: 2.46%
- Potency [5]: inactive
- Potency [6]: inactive
- Potency [7]: inactive
- Potency [8]: inactive
- Potency [9]: inactive
- outcome [10]: inactive

Compound: CCCC[N+]1(C)[C@@H]2CC(OC(=O)[C@H](CO)c3ccccc3)C[C@H]1[C@@H]1O[C@@H]12 (stereo partly drawn)
- Potency [1]: inactive
- Potency [2]: inactive
- Potency [3]: inactive
- max response [4]: 2.06%
- Potency [5]: inactive
- Potency [6]: inactive
- Potency [7]: inactive
- Potency [8]: inactive
- Potency [9]: inactive
- outcome [10]: inactive

Compound: C[CH2][Hg][S]c1ccccc1C(=O)O
- Potency [1]: 6.92 µM (active) and 4.77 µM (active)
- Potency [2]: 1.23 µM (active) and 2.13 µM (active)
- Potency [3]: 3.47 µM (active) and 2.13 µM (active)
- Potency [4]: 871 nM (active) and 952 nM (active)
- Potency [5]: 7.76 µM (active) and 5.35 µM (active)
- Potency [6]: 3.89 µM (active) and 2.39 µM (active)
- Potency [7]: 2.19 µM (active) and 2.13 µM (active)
- Potency [8]: 5.49 µM (active) and 2.39 µM (active)
- Potency [9]: 1.95 µM (active) and 2.13 µM (active)
- outcome [10]: inactive

Compound: CNC(=O)Oc1cccc(N=CN(C)C)c1
- Potency [1]: inactive
- Potency [2]: inactive
- Potency [3]: inactive
- max response [4]: 7.04%
- Potency [5]: inactive
- Potency [6]: inactive
- Potency [7]: inactive
- Potency [8]: inactive
- Potency [9]: inactive
- outcome [10]: inactive

Compound: Clc1ccc(Cl)c(Cl)c1
- Potency [1]: inactive
- Potency [2]: inactive
- Potency [3]: inactive
- max response [4]: -1.09% and 2.8%
- Potency [5]: inactive
- Potency [6]: inactive
- Potency [7]: inactive
- Potency [8]: inactive
- Potency [9]: inactive
- outcome [10]: inactive

Compound: C#CC(O)(C=CCl)CC (stereo not drawn)
- Potency [1]: inactive
- Potency [2]: inactive
- Potency [3]: inactive
- max response [4]: 10.1%
- Potency [5]: inactive
- Potency [6]: inactive
- Potency [7]: inactive
- Potency [8]: inactive
- Potency [9]: inactive
- outcome [10]: inactive

Compound: Oc1cccc(Cl)c1
- Potency [1]: inactive
- Potency [2]: inactive
- Potency [3]: inactive
- max response [4]: 0.464%
- Potency [5]: inactive
- Potency [6]: inactive
- Potency [7]: inactive
- Potency [8]: inactive
- Potency [9]: inactive
- outcome [10]: inactive

Compound: C[C@]12C=CC3=C4CCC(=O)C=C4CC[C@H]3[C@@H]1CC[C@@H]2O
- Potency [1]: inactive
- Potency [2]: inactive
- Potency [3]: inactive
- max response [4]: -25.8%
- Potency [6]: inactive
- Potency [7]: inactive
- Potency [8]: inactive
- Potency [9]: inactive
- outcome [10]: inactive

Compound: Cc1ncc(C[n+]2csc(CCO)c2C)c(N)n1
- Potency [1]: inactive
- Potency [2]: inactive
- Potency [3]: inactive
- max response [4]: -4.98%
- Potency [6]: inactive
- Potency [7]: inactive
- Potency [8]: inactive
- Potency [9]: inactive
- outcome [10]: inactive

Compound: N#CC(C#N)=C(C#N)C#N
- Potency [1]: inactive
- Potency [2]: inactive
- Potency [3]: inactive
- max response [4]: 20.6%
- Potency [6]: inactive
- Potency [7]: inactive
- Potency [8]: inactive
- Potency [9]: inactive
- outcome [10]: inactive

Compound: CCCCCCCCCCCCCCCl
- Potency [1]: inactive
- Potency [2]: inactive
- Potency [3]: inactive
- max response [4]: 1.34%
- Potency [6]: inactive
- Potency [7]: inactive
- Potency [8]: inactive
- Potency [9]: inactive
- outcome [10]: inactive

Compound: CCC1(CC)C(=O)NC(=O)NC1=O
- Potency [1]: inactive
- Potency [2]: inactive
- Potency [3]: inactive
- max response [4]: 0.988%
- Potency [6]: inactive
- Potency [7]: inactive

Compound: C=C(C)C(=O)OCCCCOC(=O)C(=C)C
- Potency [1]: inactive
- Potency [2]: inactive
- Potency [3]: inactive
- max response [4]: 5.43%
- Potency [6]: inactive
- Potency [7]: inactive
- Potency [8]: inactive
- Potency [9]: inactive
- outcome [10]: inactive

Compound: CCCCCCCCCCCCN(C)C
- Potency [1]: inactive
- Potency [2]: inactive
- Potency [3]: inactive
- max response [4]: -4.6%
- Potency [5]: inactive
- Potency [6]: inactive
- Potency [7]: inactive
- Potency [8]: inactive
- outcome [10]: inactive

Compound: CCCCCl
- Potency [1]: inactive
- Potency [2]: inactive
- Potency [3]: inactive
- max response [4]: 1.53%
- Potency [6]: inactive
- Potency [7]: inactive
- Potency [8]: inactive
- Potency [9]: inactive
- outcome [10]: inactive

Compound: COc1cc(C[C@@H](C)N)c(OC)cc1Br
- Potency [1]: inactive
- Potency [2]: inactive
- Potency [3]: inactive
- max response [4]: -17.7%
- Potency [5]: inactive
- Potency [6]: inactive
- Potency [7]: inactive
- Potency [8]: inactive
- outcome [10]: inactive

Compound: NP(N)(=O)NC(=O)c1ccc(F)cc1
- Potency [1]: inactive
- Potency [2]: inactive
- Potency [3]: inactive
- max response [4]: 1.36%
- Potency [5]: inactive
- Potency [6]: inactive
- Potency [7]: inactive
- Potency [8]: inactive
- Potency [9]: inactive
- outcome [10]: inactive
